DAT uptake mod – changed human dopamine transporter uptake under cocaine IC80. B-score at 10 µM. LLC-PK1 hDAT cells, [14C]-dopamine uptake with cocaine IC80; actives deviate in either direction. Q01959. 110,000 tested, 1.3% active. AID 449768;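 active = Z score or B-score, a plate-position-corrected score, falls beyond the plate's 99.7% confidence bounds, in either direction; inactive = both scores lie inside the 99.7% bounds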;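 note: scored against the spread of the other compound wells on the same plate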
Target sequence (Q01959 whole entry, looked up): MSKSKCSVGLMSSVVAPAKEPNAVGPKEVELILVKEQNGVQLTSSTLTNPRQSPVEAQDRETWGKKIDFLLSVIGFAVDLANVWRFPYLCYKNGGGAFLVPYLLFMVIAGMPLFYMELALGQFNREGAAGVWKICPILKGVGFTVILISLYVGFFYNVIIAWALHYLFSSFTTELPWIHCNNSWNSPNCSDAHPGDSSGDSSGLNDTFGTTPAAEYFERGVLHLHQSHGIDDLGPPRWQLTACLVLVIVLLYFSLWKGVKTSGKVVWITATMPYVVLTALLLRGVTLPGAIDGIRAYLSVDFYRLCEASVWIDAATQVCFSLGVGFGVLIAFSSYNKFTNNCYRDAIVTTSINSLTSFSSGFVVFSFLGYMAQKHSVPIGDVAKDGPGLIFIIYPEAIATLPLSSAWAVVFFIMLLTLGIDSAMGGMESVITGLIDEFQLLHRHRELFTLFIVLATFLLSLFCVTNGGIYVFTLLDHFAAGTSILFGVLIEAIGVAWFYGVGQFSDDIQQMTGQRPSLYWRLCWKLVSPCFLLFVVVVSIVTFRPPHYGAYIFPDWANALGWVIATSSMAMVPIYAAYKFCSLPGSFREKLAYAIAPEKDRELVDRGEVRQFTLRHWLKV
D1 allo mod – allosteric modulators of human D1 dopamine receptor | P21728 | HEK293 D1, CRE-luciferase, dopamine EC30 potentiation; actives deviate in either direction | B-score at 10 µM | 58,000 tested, 5.9% active | AID 641;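 active = luminescence count or its row- and column-corrected plate score outside the 99.7% band of the plate's sample wells, on either side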
PKA inh – blocks human protein kinase A activity. 65,000 tested, 0.1% active. P17612. AID 524. PKA Kemptide phosphorylation, Kinase-Glo ATP luminescence. inhibition, % at 6 µM;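 active = inhibition above the screen-wide mean inhibition plus 3 SD, cut at about 21% in these data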
ROCK2 blocker – blocks human Rho kinase 2 activity | O75116 | purified ROCK2, Kinase-Glo ATP depletion luminescence | inhibition, % at 6 µM | 60,000 tested, 0.35% active;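 active = inhibition above the screen-wide mean inhibition plus 3 SD, cut at about 18% in these data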;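 note: plate controls were DMSO wells for no effect and Y-27632 control wells after no-enzyme background subtraction for full effect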
JNK3 blocker – blocks human JNK3 kinase activity. purified JNK3 kinase activity, HTS. inhibition, % at 8 µM. 60,000 tested, 0.61% active. AID 746; in the data active = inhibition above about 17%;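 note: 0% = DMSO and 100% = reference inhibitor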
* = called active by the depositor; x = no result shown; ! = not confirmed by another sample. Shown is part of a subset that was picked to be rich in hits.

SMILES	DAT uptake mod	D1 allo mod	PKA inh	ROCK2 blocker	JNK3 blocker
O=c1[nH]c2ccccc2n1Cc1ccc(Cl)cc1	-0.58	x	x	x	x
O=CN1CCN(C(=O)c2ccccc2F)CC1	0.047	-3.2*	10	4	-2
N=c1n(CCN2CCCCC2)c2ccccc2n1CC(O)COc1ccccc1 (configuration not stated)	0.65	-2.6	-2	-3	-3
Cc1cc(C)c2c(N)c(C(=O)Nc3nccs3)sc2n1	-0.77	-6.6*	0	0	-9
CC(C)Cc1nnc(NS(C)(=O)=O)s1	-7.8*	x	x	x	x
O=C(Cn1c(C(=O)N2CCN(C3CCCC3)CC2)cc2sccc21)c1ccccc1	2.5*	-1.8	4	6	0
O=C(c1ccc(Cl)cc1)c1oc2ccccc2c1CS(=O)c1ccccc1 (configuration not stated)	-0.4	x	x	x	x
Cc1ccc(S(=O)(=O)Nc2ccnc3ccccc23)cc1	-8*	x	x	x	x
C=CCOC(=O)c1[nH]c2c(c1C)C(=O)CC(c1cc(OC)c(OC)c(OC)c1)C2 (configuration not stated)	-0.36	-3.2*	5	-2	-3
CN(C(=O)c1cccc(N2C(=O)C3CC=CCC3C2=O)c1)C1CCCCC1 (configuration not stated)	0.58	-0.07	9	21*	-6
NNC(=O)Cn1c(SCc2ccccc2)nc2ccccc21	-0.82	x	x	x	x
CCOc1ccccc1NC(=O)COc1cccc(-n2cnnn2)c1	-1.8	3.1	4	2	23*
CCCS(=O)(=O)c1c(S(=O)(=O)CCC)c2ccccn2c1C(=O)OC	-0.42	1.7	x	x	x
CCC(=O)n1nc(-c2ccc(OC)cc2)nc1N	-9.5*	0.95	-2	-2	-1
CCOc1ccc(C2CC(=O)NC(SCC(=O)OC)=C2C#N)cc1 (configuration not stated)	1.2	1.2	-8	-3	-4
O=C(Oc1cccc(NC(=O)c2ccco2)c1)c1cccc(S(=O)(=O)N2CCCCC2)c1	-7.9*	x	x	x	x
Fc1ccc(-c2nnc(NC3=NCCCCC3)o2)cc1	x	-6.6*	-14	-23	0
Cn1c(C(=O)N2CCN(c3ccc(F)cc3)CC2)cc2c(=O)n(C)c3ccccc3c21	x	-0.71	6	6	1
CCOC(=O)CN1C(=O)N[C@@H](CCc2ccccc2)[C@@H](C(=O)OC)[C@H]1C	0.086	x	x	x	x
O=C(CN1CCc2ccccc2C1)c1cccs1	-0.22	-0.25	6	8	3
C=CCn1c(=O)c(C(=O)Nc2nnc(C)s2)c(O)c2ccccc21	x	0.01	4	3	-3
COc1cc(SC)ccc1C(=O)Nc1ccc2c(c1)OCCO2	3.4*	-4.2*	8	6	-4
CCCc1nc2ccccc2c(C(=O)OC2CCOC2=O)c1CC (configuration not stated)	1.6	1.8	15	6	1
CCCn1nc2cc(C(=O)NCc3ccc(OC)cc3)ccc2c1OCC	2.3*	x	x	x	x
COc1cccc2c(=O)c(C/C=C(/C)Cl)c(C)[nH]c12	-0.0074	0.17	7	0	18*
SMILES	DAT uptake mod	D1 allo mod	PKA inh	ROCK2 blocker	JNK3 blocker
Cc1ccc(-c2nc(-c3cccnc3)no2)cc1	-0.018	-4.9*	12	16	7
CCOC(=O)c1c(NC(=O)CCN2CCOCC2)sc2c1CC(C)(C)OC2	2.8*	2	7	9	2
C=CCn1c(CCC(=O)Nc2ccc(C)c(Cl)c2)nnc1SCC(=O)Nc1ccccc1C	0.71	x	x	x	x
CC(=NCCCn1ccnc1)C1=C(O)c2ccccc2C1=O	0.025	1.5	7	5	29*
Cc1cc(C)c(S(=O)(=O)N2CCCCC2)c(C)c1-n1ncnn1	x	0.38	10	4	2
Cc1c(C(=O)NCCc2ccccc2)oc2ccc(S(=O)(=O)N3CCOCC3)cc12	-0.68	x	-8	x	x
O=c1[nH]c(Nc2nc3ccccc3o2)nc2c1CCCC2	0.6	-6.4*	-1	0	0
CCOC(=O)c1c(-c2ccco2)csc1NC(=O)CSc1nnc(N)s1	0.23	x	x	x	x
COC(=O)c1ccc(NC(=O)c2ccccc2SC)cc1	3.3*	x	x	x	x
Cc1cc(C)n2nc(SCC(=O)N(C(C)C)C(C)C)nc2n1	-8.9*	0.48	6	8	-3
Cc1cc2oc(C(=O)N(Cc3ccco3)C3CCS(=O)(=O)C3)cc(=O)c2cc1Cl (configuration not stated)	0.24	0.98	-2	0	2
Cc1cc(S(=O)(=O)N2CCN(Cc3ccc4c(c3)OCO4)CC2)cc(C)c1N1CCCC1=O	-0.072	-4.6*	9	3	-4
CCn1c(SCC(=O)Nc2cc(OC)ccc2OC)nnc1C1CCCCC1	0.93	1.2	-2	-6	-7
O=c1c(-c2nc3ccccc3o2)c2oc3ccccc3n2c2ccccc12	0.12	-0.019	-4	2	5
COc1cc(O)c(C(CCN2CCCC(C)C2)c2ccc(N(C)C)cc2)c(OC)c1 (configuration not stated)	2.2*	x	x	x	x
O=C(CCC1CCCCC1=O)c1ccccc1 (configuration not stated)	0.8	-0.35	13	6	2
Cc1ccc2c(c1)-c1cc(C)nn1C(c1sccc1C)N2 (configuration not stated)	-0.086	2.2	7	4	0
O=C(Nc1ccc(N2CCCC2=O)cc1)c1cccc(F)c1	1.1	-2.4	-4	-4	2
CCCN1C(=O)c2cc(C(=O)NCc3ccc(OC)cc3)ccc2C1O (configuration not stated)	-0.023	x	x	x	x
COc1ccccc1NS(=O)(=O)c1ccc(NC(=O)c2nc3nc(C)cc(C(F)F)n3n2)cc1	0.62	x	x	x	x
COC(=O)c1[nH]c2cc(C)ccc2c1NC(=O)CN1CCCc2ccccc21	2.8*	-0.038	5	3	-1
Cn1c(=O)c2c(nc(NCC3CCCO3)n2Cc2cccc(Br)c2)n(C)c1=O (configuration not stated)	1.4	x	x	x	x
Cc1cc(C)c(C2=CC(c3ccccc3)n3ncnc3N2)cc1C (configuration not stated)	-0.097	x	x	x	x
CC(O)[C@H]1CN=C(N)N1CCCCC1CCCCC1 (some centres not stated)	-4.7*	x	x	x	x
O=C(c1cccc(N2C(=O)C3CC=CCC3C2=O)c1)N1CCN(c2ccccc2)CC1 (configuration not stated)	x	0.09	11	17	-9
SMILES	DAT uptake mod	D1 allo mod	PKA inh	ROCK2 blocker	JNK3 blocker
Cc1cc(NC(=O)CSc2nc3ccccc3c(=O)n2Cc2ccccc2)no1	-8.2*	3	5	1	-1
CCOc1c(C)cc(-c2ncccc2O)cc1C	-7.9*!	-0.92	8	0	-1
CCOC(=O)c1c(-c2ccco2)csc1N	2.1*	0.13	2	-1	-10
COc1ccc(C2C3=C(CCCC3=O)Nc3nc(-c4cc(OC)c(OC)c(OC)c4)nn32)cc1OC (configuration not stated)	4*	-3*	6	0	-3
Cc1ccc(S(=O)(=O)NC(C)(C)CSc2nnc(Nc3ccccc3)s2)cc1	-8.1*	x	x	x	x
CC(=O)Oc1cccc(N2C(=O)C3C4C=CC(C4=C(C)C)C3C2=O)c1 (configuration not stated)	-9*	0.59	-10	-1	-5
Oc1[nH]c2ccccc2c1C=Nc1ccc2c(c1)OCO2	-0.42	-4.4*	6	5	36*
CC(C)c1ccc(C(C(=O)NC(C)(C)C)N(C(=O)CNC(=O)c2ccco2)c2cccnc2)cc1 (configuration not stated)	0.82	x	x	x	x
COC(=O)Cn1cnc2ccccc2c1=O	0.32	x	x	x	x
CCOC(=O)Cc1csc(NC(=O)c2ccc(Br)s2)n1	2.7*	-0.07	0	3	-1
Cc1ccc(S(=O)(=O)N2CCC(=O)N(C(COCc3ccc(C(F)(F)F)cc3)Cc3ccccc3)CC2)cc1 (configuration not stated)	0.46	x	x	x	x

Bioassay records as filed in PubChem.
